The results in this text go back to PubChem BioAssay AID1851 (National Center for Advancing Translational Sciences (NCATS), 2009).

Where “and” joins values, the source holds several entries; their conditions need not be identical. Identical values can stand only once. The campaign covered roughly 16,000 compounds. About 5,800 (36%) were called active. About 23% were inconclusive and are not listed. The list shows a part of the results. Unmarked numbers belong to inactive results. Calls come from the whole dose curve; as a rule, active = well fitted curve in the direction sought with a large enough effect; inconclusive = small, poorly fitted or top-dose-only effect, or effect the other way; inactive = no such curve, though single readings can be large or run the other way.
% is set by controls: 0 for no effect and ±100 for the full control effect.

Sequence of Cytochrome P450 2C19 (Homo sapiens) (P33261 whole entry, looked up): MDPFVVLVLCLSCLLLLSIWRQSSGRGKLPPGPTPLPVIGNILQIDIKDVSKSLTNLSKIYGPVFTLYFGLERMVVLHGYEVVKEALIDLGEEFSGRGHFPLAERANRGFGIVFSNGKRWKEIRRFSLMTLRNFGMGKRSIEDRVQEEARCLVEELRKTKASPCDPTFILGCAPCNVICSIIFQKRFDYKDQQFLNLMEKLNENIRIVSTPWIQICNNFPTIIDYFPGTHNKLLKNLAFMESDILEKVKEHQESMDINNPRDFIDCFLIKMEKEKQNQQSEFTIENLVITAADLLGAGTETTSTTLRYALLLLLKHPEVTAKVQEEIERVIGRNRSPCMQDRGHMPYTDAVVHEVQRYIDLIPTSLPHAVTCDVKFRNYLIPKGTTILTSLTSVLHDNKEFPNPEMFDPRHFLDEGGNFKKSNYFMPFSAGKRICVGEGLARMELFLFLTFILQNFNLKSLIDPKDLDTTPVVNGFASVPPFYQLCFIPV

This test concerns the target Cytochrome P450 2C19 (Homo sapiens) (UniProt P33261). Put plainly: Cytochrome panel assay with activity outcomes. Particulars: recombinant CYP, pro-luciferin dealkylation, luminescence, p450-cyp2c19; series mostly up to 57.1 µM; activity, negative = inhibition: at the top concentration.
In the case of `CO[C@@H]1COC(=O)C/C=C\[C@@H](C)[C@@H]2C=C[C@H](O)[C@@H](COC(=O)CCC[C@H]1C)O2`, the “activity, negative = inhibition” value was -8.99% [at 11.4 µM].

Take `CC(=O)NCCNc1cc(-c2ccccc2C(F)(F)F)ncn1`: the “activity, negative = inhibition” value was 26.9%. Turning to `Cc1ccc(NC(=O)NNC(=O)Cn2nc(-c3ccccc3)c(-c3ccccc3)c(C#N)c2=O)cc1`, the AC50 is 17.8 µM (active). Regarding `O=C(O)/C(=C\c1ccccc1)c1ccccc1`, the activity, negative = inhibition was 11.9% [at 11.4 µM].

In the case of `C=CCSc1nc2ccccc2n1C(=O)/C=C/c1cc(OC)c(OC)c(OC)c1`, the AC50 was 2.24 µM (active). With `COc1cccc([C@@H]2Oc3ccc(OC)cc3/C(=N/OC[C@@H](C)[C@H](OCc3ccccc3)C(C)C)[C@@H]2O)c1`, the AC50 is 2 µM (active). On to `O=C(O)c1cc(C(=O)O)nc(C(=O)O)c1`, for which the activity, negative = inhibition was 3.49% [at 11.4 µM]. On the same count and under the same terms, as for `[N-]=[N+]=NC[C@@H]1O[C@@H](n2cnc3c(N)ncnc32)[C@@H]2O[C@@H]21`, the figure is 18.5% [at 11.4 µM].

`COc1cccc(Nc2ncc3nc(-c4ccc(Cl)cc4)c(=O)n(C4CC4)c3n2)c1`: the “activity, negative = inhibition” value was -31.9%. In the case of `Cc1ccc(C(=O)C(OC(=O)CNS(=O)(=O)c2ccccc2)c2ccccc2)cc1` (configuration not stated), the concentration at half-maximal activity (AC50) was 10 µM (active). Same read-out and setting: as for `COC(=O)c1[nH]c2cccc(OC)c2c1NC(=O)CN(C)CC1OCCO1`, the entry is “inactive”. For the compound `Cc1cc([N+](=O)[O-])nn1Cc1ccccc1F`, the half-maximal activity concentration (AC50) was 11.2 µM (active).

For the compound `FC(F)(F)c1nc(-c2ccncc2)ncc1-c1nnnn1-c1ccccc1`, the AC50 was 0.0224 µM (active). `Cc1cccc(-c2nsc(SCC(=O)Nc3nccs3)n2)c1`: the AC50 is 1.78 µM (active). With `CO[C@H]1COC(=O)C/C=C\[C@H](C)[C@@H](NS(=O)(=O)c2ccc(C)cc2)COC(=O)C/C=C\[C@@H]1C`, the activity, negative = inhibition was 1.28% [at 11.4 µM] and 16.7% [at 11.4 µM]. Still for that read-out and setting: the figure for `CCOC(=O)c1[nH]c(C(=O)O)c(CCN(CC)CC)c1C` is 7.09%. For the compound `COc1ccc(-n2c(=O)c(-c3cccs3)nc3cnc(Oc4ccccc4)nc32)cc1`, the “activity, negative = inhibition” value was -6.86%.

For the compound `CCOc1ccc(N(CCC#N)S(=O)(=O)c2ccc(OC)cc2)cc1`, the AC50 is 3.55 µM (active). Consider `COc1ccc(S(=O)(=O)Nc2ccc(F)cc2)c(C)c1C`, for which the AC50 was 0.0891 µM (active). On the same count and under the same terms, the figure for `COc1ccc2sc3ccccc3c(=O)c2c1OC` is 25.1 µM (active); for `COc1cccc(-c2cc(NCc3ccc(OC)cc3OC)ncn2)c1` it is 5.01 µM (active); for `COc1ccccc1CN(Cc1cc2cc3c(cc2[nH]c1=O)OCCO3)Cc1nnnn1Cc1ccco1` it is 7.08 µM (active).

In the case of `C/C=C\C1=C(CO)C(=O)C2O[C@]2(CC=C(C)C)C1=O` (some centres not stated), the activity, negative = inhibition was -25.8% [at 11.4 µM].

For the compound `O=c1n(-c2ccccc2)c(=O)n2n1CC[C@H]1/C(=N\OC[C@@H](O)COCc3ccco3)[C@H]3O[C@@H]3[C@@H](O)[C@@H]12`, the activity, negative = inhibition is 18.2% [at 11.4 µM] and 1.03% [at 11.4 µM]. `N#Cc1nc(COc2ccccc2Cl)oc1NCc1ccco1`: the AC50 is 2.24 µM (active). Take `C[C@@H](C(=O)Nc1ccc2ccccc2c1)[C@H]1C[C@]1(C)[C@H](NS(=O)(=O)c1ccc(-c2ccccc2)cc1)c1ccccc1`: the “activity, negative = inhibition” value was -37.2%. As to `COC(=O)C1=C(C)N=C2SC(C)C(=O)N2C1/C=C/c1ccccc1` (configuration not stated), the AC50 was 5.01 µM (active). Consider `O=c1c(-c2cccs2)nc2cnc(Nc3ccccc3)nc2n1C[C@H]1CCCO1`, for which the “activity, negative = inhibition” value was -17.3%. What is called AC50 is the midpoint of the concentration-response curve, whichever way the signal moves. On to `COc1cnc(-c2ccccn2)nc1Oc1ccc(Cl)c2ccccc12`, for which the concentration at half-maximal activity (AC50) was 14.1 µM (active). `COc1ccc(OCCNS(=O)(=O)c2ccc3oc4ccccc4c3c2)cc1`: the AC50 is 2.24 µM (active). Turning to `O=C(OC(C(=O)O)C(OC(=O)c1ccccc1)C(=O)NCc1ccccc1)c1ccccc1` (configuration not stated), the “activity, negative = inhibition” value was 1.03%. `O=S1(=O)[C@H]([C@H]2CC3c4ccccc4C2c2ccccc23)[C@@H](N2CCCCC2)[C@@H]1c1ccccc1`: the concentration at half-maximal activity (AC50) was 2.51 µM (active). As to `CCCCN(C(=S)Nc1ccccc1)C1CCS(=O)(=O)C1` (configuration not stated), the “activity, negative = inhibition” value was -28.8%.

On to `COC(=O)[C@]1(C)CCC(c2ccc(C)cc2)=C(CC(=O)O)C1`, for which the activity, negative = inhibition was 11.9% [at 11.4 µM]. With `CN(C)c1ccc(-c2cncnc2NCc2cccs2)cc1`, the AC50 is 0.631 µM (active).

With `CCc1ccc(NC(=O)c2cc(C(C)C)on2)cc1`, the “activity, negative = inhibition” value is -13.3%. As to `CN1CCCC2(CCN(C(=O)c3cccn3C)CC2)C1`, the “activity, negative = inhibition” value was -6.51%.

Consider `CCCCN1CCCC[C@H]1C(=O)Nc1c(C)cccc1C`, for which the AC50 result is “inactive”. On to `O=C(Cc1ccccc1)N/N=C/c1cc(Br)c(Br)o1`, for which the AC50 is 8.91 µM (active).

Regarding `COc1ccc(CN(CCN(C)C)c2ccccn2)cc1`, the “activity, negative = inhibition” value was 20.1%. As to `COCCN1CN=C(Nc2nc3ccccc3s2)NC1`, the AC50 is 14.1 µM (active).

For the compound `C=CCNc1nc(SCC=C)nc2ccsc12`, the concentration at half-maximal activity (AC50) is 8.91 µM (active). Turning to `O=C(O)c1nn(-c2ccc(Cl)cc2)c2c1C(=O)c1ccccc1C2=O`, the activity, negative = inhibition is 4.89% [at 11.4 µM].

`O=C1NC(c2ccccc2)=NC1(NS(=O)(=O)c1ccccc1)C(F)(F)F` (configuration not stated): the “activity, negative = inhibition” value was 9.27%. As for `CCOC(=O)c1c(NC(=O)Cn2cc([N+](=O)[O-])cn2)sc2c1CCC2`, the AC50 was 2 µM (active). For the compound `COc1ccc(NC(=O)N2CCC3(CC2)CCN(C(=O)c2cnccn2)CC3)cc1`, the AC50 was 25.1 µM (active). Take `COc1cccc(N2C(=O)C(CC(=O)Nc3ccccc3)N(C3CCCCC3)C2=O)c1` (configuration not stated): the AC50 was 4.47 µM (active). As to `O=C1Nc2cc(C(=O)N3CCOCC3)ccc2SC1N1CCOCC1` (configuration not stated), the “activity, negative = inhibition” value is 10.9%.

Take `Cc1noc(C)c1C(=O)N1CCC2(CCCN(Cc3nccs3)C2)CC1`: the “activity, negative = inhibition” value was -39.5%.

On to `C/C(N)=C(/C#N)C(=O)CSc1nnc(COc2cc(C)ccc2C)o1`, for which the AC50 is 3.55 µM (active). Regarding `CC(C)NC(=O)N1CCCC2(CCN(C(=O)c3ccco3)CC2)C1`, the “activity, negative = inhibition” value was -17.9%. Consider `Cc1cccc(CNc2ncnc3ccc(-c4c(C)noc4C)cc23)c1`, for which the AC50 was 5.01 µM (active). Still for that read-out and setting: as for `O=Nc1c(O)n(Cc2ccc(Cl)cc2)c2ccccc12`, the figure is 0.794 µM (active); as for `Cc1cc(C)nc(SCC(=O)N/N=C\c2sccc2C)n1`, 5.01 µM (active). With `CC(C)CC(C(=O)OCC(=O)Nc1ncc(Cl)cc1Cl)N1C(=O)c2ccccc2C1=O` (configuration not stated), the AC50 was 2.24 µM (active). Take `Cc1ccc(COn2c(-c3ccc(Cl)cc3)nc3ccc([N+](=O)[O-])cc32)cc1`: the “activity, negative = inhibition” value is -21.9%.

For the compound `Cc1[nH]nc(-c2ccc(OCc3cnn(-c4ccccc4)c3)cc2O)c1Oc1ccccc1F`, the AC50 was 1.78 µM (active). In the case of `Cc1cc(NC(=O)COC(=O)c2ccc(S(=O)(=O)N3CCCc4ccccc43)cc2)no1`, the AC50 is 4.47 µM (active).

Turning to `CCC(=O)N[C@@H]1Cc2ccccc2[C@@H](c2ccccc2)C1`, the concentration at half-maximal activity (AC50) was 7.94 µM (active). Regarding `CCOC(=O)N/N=C/c1ccc(F)cc1`, the “activity, negative = inhibition” value was -26%. For the compound `CC(=O)c1[nH]c(C)c(C(C)=O)c1C`, the “activity, negative = inhibition” value is -10.7%.

In the case of `CCOC(=O)c1cnc2cc(-c3ccc(C(C)(C)C)cc3)nn2c1N`, the AC50 was 0.562 µM (active). With `Cn1cnc([N+](=O)[O-])c1Sc1nc(N)nc2c1ncn2[C@H]1C[C@H](O)[C@@H](CO)O1`, the activity, negative = inhibition was 8.27% [at 11.4 µM]. On to `COc1cccc(-c2cncnc2NCc2cccnc2)c1`, for which the AC50 is 0.316 µM (active).

On to `CC(=O)c1c(C)[nH]c(C(=O)COc2ccc(C#N)cc2)c1C`, for which the half-maximal activity concentration (AC50) is 8.91 µM (active). As for `Clc1ccc2c(c1)C=Nc1c(NCc3ccccc3)ncnc1O2`, the “activity, negative = inhibition” value was -48.4%.

With `COc1ccc(CN2CN(c3ccc(Cl)cc3)C(=O)N(n3cnnc3)C2)cc1`, the “activity, negative = inhibition” value was -16.1%. For the compound `CCN(Cc1cc(Cl)cc(C)c1O)Cc1c(O)ccc2ccccc12`, the AC50 was 1.26 µM (active). With `Cc1c(NC(=O)NC(C)N2C(=O)C3C4C=CC(C4)C3C2=O)c(=O)n(-c2ccccc2)n1C` (configuration not stated), the “activity, negative = inhibition” value is -3.29%. Still for that read-out and setting: as for `COc1ccc(NC(=O)N2CC[C@@]3(CCCN(C(=O)c4cnccn4)C3)C2)cc1`, the figure is 17.4%.

Consider `C=C(C)C(=O)N1CC2(CC(c3cccc(NC(=O)c4ccccc4)c3)=NO2)C[C@@H]1C(N)=O` (some centres not stated), for which the “activity, negative = inhibition” value was -42%. `O=C(NNS(=O)(=O)c1ccc(Cl)cc1)c1cnn(-c2ccccc2)c1-n1cccc1`: the AC50 was 1.12 µM (active). With `CNCCc1ccccn1`, the activity, negative = inhibition was 6.91% [at 25.6 µM]. On the same count and under the same terms, the figure for `CSc1nc(N)c2ncn([C@@H]3O[C@@H](COP(=O)(O)OP(=O)(O)O)[C@@H](O)[C@H]3O)c2n1` is -4.53%; for `CCOC(=O)c1c(NC(=O)c2ccc(N3CCOCC3)c([N+](=O)[O-])c2)sc(C)c1C` it is 2.69%. For `Cc1onc(-c2ccccc2)c1C(=O)NCCc1c[nH]c2ccccc12`, the AC50 was 1.78 µM (active). In the case of `O=C(Nc1ccccc1Cl)c1ccn[nH]1`, the “activity, negative = inhibition” value is 14.8%.

For `COc1ccc(NC(=O)N2CCCC3(CCN(C(=O)c4ccco4)CC3)C2)cc1`, the “activity, negative = inhibition” value was -1.82%. Same read-out and setting: the figure for `CCN(CC)S(=O)(=O)c1cc(C(=O)Nc2ccccc2C(=O)O)ccc1OC` is -24.1%.

With `COc1ncc2ncc(=O)n(Cc3cccs3)c2n1`, the “activity, negative = inhibition” value was -42%. Turning to `O[C@H](C[C@@H]1CCCCN1)c1ccc2c(c1)oc1ccccc12`, the “activity, negative = inhibition” value was -14.6% [at 11.4 µM].

For the compound `O=C(Nc1cccc(F)c1)N1CCC2(CC1)CCN(C(=O)c1csnn1)CC2`, the “activity, negative = inhibition” value was -22.8%.

Turning to `CO[C@]1(NC(=O)C2SC(=C(C(N)=O)C(=O)O)S2)C(=O)N2C(C(=O)O)=C(CSc3nnnn3C)CS[C@H]21` (some centres not stated), the activity, negative = inhibition is -28.9% [at 25.6 µM]. As for `O=C(Cc1ccc(Cl)cc1)N1CCN(C(=O)c2ccco2)CC1`, the AC50 was 7.94 µM (active). The same measure, in the same setting: as for `COC(=O)[C@@]1(Cc2ccc(F)cc2)[C@H]2c3cc(C(=O)N4CCCC4)n(CCc4c[nH]c5ccc(OC)cc45)c3C[C@H]2CN1C(=O)c1ccccc1`, the figure is 7.94 µM (active). Consider `COc1ccc(C(=O)NN)cc1COc1ccc(Br)cc1`, for which the concentration at half-maximal activity (AC50) is 0.251 µM (active). On the same count and under the same terms, the figure for `CCC/C=C(\CCC)C(NS(=O)(=O)c1ccc(Cl)cc1)c1ccccc1` (configuration not stated) is 0.398 µM (active); for `Cc1ccc2[nH]c(=O)c(NC(N)=S)nc2c1` it is 20 µM (active). Same read-out and setting: the figure for `CCN(CC)C(=O)C(=O)N/N=C/c1cccc(Br)c1` is 22.4 µM (active); for `Cc1ccc(S(=O)(=O)N2CCN(Cc3ccccc3C(F)(F)F)CC2)cc1` it is 2.24 µM (active).

On to `CCCc1c(OCCCOc2ccc(OCC(=O)O)cc2)ccc(C(C)=O)c1O`, for which the “activity, negative = inhibition” value is -37.6%.

Consider `O=C(O)/C=C\C(=O)Nc1ccccn1`, for which the activity, negative = inhibition is 14.6% [at 11.4 µM].
